This is part of a sample that, as a whole, favours compounds with a hit. Of some 83,000 tested, about 20% had one in any assay.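 Method: cells in 96-well plates; compound added at one concentration; 48 h incubation; percent growth measured; values under 10 scored active.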 Unmarked numbers belong to inactive results. The source made the active and inactive calls.
How the values were obtained:
Test in all cases: NCI-60 one-dose screen, 48 h (100 = growth as untreated, 0 = no growth, -100 = all killed)
Conditions in all cases: 10 µM unless noted
SK-MEL-2 melanoma = system: SK-MEL-2 melanoma
EKVX NSCLC = system: EKVX NSCLC
SN12C renal = system: SN12C renal
UO-31 renal = system: UO-31 renal
TK-10 renal = system: TK-10 renal
ACHN renal = system: ACHN renal
A498 renal = system: A498 renal
CCRF-CEM leukemia = system: CCRF-CEM leukemia
MOLT-4 leukemia = system: MOLT-4 leukemia
SR leukemia = system: SR leukemia
RPMI-8226 leukemia = system: RPMI-8226 leukemia
OVCAR-8 ovarian = system: OVCAR-8 ovarian
OVCAR-5 ovarian = system: OVCAR-5 ovarian
OVCAR-4 ovarian = system: OVCAR-4 ovarian
SK-OV-3 ovarian = system: SK-OV-3 ovarian
IGROV1 ovarian = system: IGROV1 ovarian
OVCAR-3 ovarian = system: OVCAR-3 ovarian
HS 578T breast = system: HS 578T breast
NCI/ADR-RES ovarian = system: NCI/ADR-RES ovarian
T-47D breast = system: T-47D breast

Row | Compound | growth (SK-MEL-2 melanoma) | growth (EKVX NSCLC) [%] | growth (SN12C renal) [%] | growth (UO-31 renal) | growth (TK-10 renal) [%] | growth (ACHN renal) | growth (A498 renal) | growth (CCRF-CEM leukemia) | growth (MOLT-4 leukemia) | growth (SR leukemia) | growth (RPMI-8226 leukemia) | growth (OVCAR-8 ovarian) | growth (OVCAR-5 ovarian) [%] | growth (OVCAR-4 ovarian) [%] | growth (SK-OV-3 ovarian) [%] | growth (IGROV1 ovarian) | growth (OVCAR-3 ovarian) | growth (HS 578T breast) | growth (NCI/ADR-RES ovarian) | growth (T-47D breast) [%]
1 | O=[N+]([O-])c1cccc(CN(Cc2cccc([N+](=O)[O-])c2O)c2ccccc2)c1O | 84.7% | 77.3 | 80.6 | 39.6% | 89.7 | 74.6% | 65.5% | 67.8% | 64.6% | 55.8% | 59.8% | 83.2% | 76.5 | 68 | 86.4 | 60.4% | 88.9% | 94.6% | 76% | 70.8
2 | CCCn1c(N)c(C(N)=O)sc1=S | 93.3% | 116 | 93.8 | 79.2% | 130 | 93.9% | 98.5% | 108% | 97% | 66.6% | 94.5% | 106% | 90.8 | 111 | 103 | 100% | 103% | 95.7% | 104% | 94.8
3 | O=C(CN1N=C(c2ccc(F)cc2)CCC1=O)Nc1nc2ccccc2s1 | 92.7% | 24 | 40.2 | -84% (active) | 95.3 | -23.6% (active) | 97.8% | -72.1% (active) | 33.4% | -52.2% (active) | 26.8% | -43% (active) | 16.9 | 35.4 | 73.5 | -49.5% (active) | -40.6% (active) | 67.6% | 6.92% (active) | 83.3
4 | C(=C\c1cn(-c2ccccc2)nc1-c1ccccc1)/c1nnc(-c2c[nH]c3ccccc23)o1 | 86% | 50.8 | 27.9 | 73.2% | 22.8 | 40% | 109% | 78.8% | 69.4% | 48.1% | 40.8% | 35.2% | 93.3 | 47.9 | 91.8 | 59.2% | 20.9% | 44.7% | 51.8% | 55.5
5 | CCCCCOC(=O)c1ccccc1O | 111% | 94.2 | 105 | 91.2% | 99.5 | 107% | 102% | 99.5% | 97% | 85.1% | 102% | 107% | 105 | 95.9 | 92.2 | 111% | 102% | 103% | 110% | 85.8
6 | Cc1nc2sc(C(=O)Nc3cccc4ccccc34)c(N)c2cc1C(C)O (stereo not given) | 36.5% | 36.7 | 36 | 48.6% | 75.2 | 42.8% | 24.2% | 9.13% (active) | 13.3% | 12.3% | 18% | 16.2% | 40.7 | 55.5 | 32.1 | 31.7% | 3.11% (active) | 32.3% | -1.67% (active) | 49.4
7 | COc1cc(C(=O)Nc2cc(OC)c3ccn(C)c3c2)cc2c1C[C@]1(C)CC[C@@H](O)C(C)(C)[C@H]1O2 | -7.94% (active) | 33.5 | 46.8 | -5.02% (active) | 36.9 | 18% | -23.1% (active) | 5.35% (active) | -8.72% (active) | 11.5% | -31.1% (active) | 24.1% | 55.2 | 54.8 | 15.2 | 25.2% | -14.6% (active) | -12.5% (active) | 13.9% | 19.5
8 | O=C(O)C(C(=O)O)c1cccc2ccccc12 | 95.2% | 108 | 100 | 88.5% | 89.3 | 105% | 85.6% | 92.2% | 94.4% | 90.6% | 109% | 101% | 110 | 100 | 101 | 111% | 112% | 102% | 98.9% | 92.7
9 | CN(C)CSc1nc2ccccc2s1 | 101% | 87.6 | 101 | 71.8% | 119 | 92.6% | 111% | 83.5% | 99.7% | 94.1% | 98.7% | 104% | 93.6 | 102 | 84.7 | 83.7% | 99.9% | 116% | 102% | 86.7
10 | Cc1cc(Cl)cc(CN(Cc2ccccc2)Cc2c(O)ccc3ccccc23)c1O | 91% | 99 | 83.5 | 62.2% | 110 | 102% | 76.6% | 99.2% | 104% | 92.9% | 87.4% | 98.5% | 116 | 105 | 97.2 | 94.7% | 91.7% | 102% | 96.5% | 89.5
11 | COc1cc(/C=C/C(=O)c2cccs2)ccc1OCc1ccc(Cl)nc1 | 96.7% | 94.8 | 81.1 | 57.2% | 111 | 102% | 100% | 61.9% | 86.6% | 20.5% | 17.5% | 80.2% | 88.9 | 101 | 105 | 76.8% | 67.9% | 104% | 69.6% | 77.1
12 | COc1ccc2c(c1)/C(=C1\S/C(=N/c3nnc(C)s3)NC1=O)C(=O)N2Cc1ccc(Cl)cc1 | 43.4% | 38.8 | 51.6 | 57.7% | 58.4 | 55.3% | -4.96% (active) | 31.7% | 24.6% | 55.7% | 40.3% | 52.2% | 90.5 | 44.7 | 70 | 41.9% | 42.2% | 55.1% | 32% | 42
13 | CN(C)c1ccc(-c2ccc3[nH]c(=O)nc(-c4ccc(F)cc4)c3c2)cn1 | 30.8% | 55.9 | 45.3 | 52.9% | 73.7 | 52.3% | 18.5% | 12% | 28.1% | 18.3% | 46.9% | 43.5% | 79.9 | 66.5 | 36.2 | 53.8% | 6.67% (active) | 28.5% | 51.7% | 36.6
14 | C#Cc1cccc(Nc2ncnc3ccc(NC(=O)c4ccccc4)cc23)c1 | 85.3% | 52.3 | 76.6 | 56% | 26.1 | 39.6% | 65.4% | 89.7% | 59.5% | 61.8% | 64.6% | 81.1% | 83.4 | 80.4 | 75.3 | 33.7% | 66.2% | 102% | 69.8% | 61.4
15 | COC(=O)CCc1cc(O)c2c(c1)[C@@H](C(=O)OC)[C@H](c1ccc(O)c(O)c1)O2 | 47.8% | 87.7 | 95.1 | 67.7% | 90.6 | 98.2% | 98% | 53.6% | 47.7% | 36% | 80.5% | 90.6% | 98.3 | 83 | 97.4 | 88.1% | 27.5% | 74.3% | 87.8% | 66

From PubChem BioAssay (NCI)
